These entries were drawn from the full list.
aSyn UTR act: Activators working through SNCA 5'UTR binding (MLPCN); activity score, % (tested at 7.5 µM), hits read low; alpha-synuclein 5'UTR reporter, activators screen; 7.1% of 300,000 active; in the data active means activity score below about -60%
* hit, by the source's call.

SMILES	aSyn UTR act
Cc1ccc(-c2nc3nc4ccccc4nc3n2Cc2ccco2)cc1	-125*
CC1CCc2c(C(=O)Nc3nccs3)csc2C1 (stereo not drawn)	-151*
CCCn1nnc(NC(=S)NC(=O)c2cccs2)n1	-102*
COc1cccc(/C=N/Nc2snc(SC)c2C#N)c1O	-157*
c1ccc(CSc2ccc(-c3cccnc3)nn2)nc1	-78*
CCOC(=O)c1cnn(-c2cc(Oc3ccccc3C)ncn2)c1N	-88*
COc1cc(NC(=O)CCc2ccccc2)nc(OC)n1	-71*
Cc1ccc(NC(=O)c2ccc3nccnc3c2)c(C)c1	-102*
COc1cc(SC)ccc1C(=O)Nc1ccc(Cl)cn1	100
CCc1ccc(NC(=O)c2n[nH]c(=O)c3ccccc23)cc1	-84*
Cc1csc(NC(=O)c2cc(C)oc2C)n1	-128*
Oc1[nH]c2ccccc2c1N=Nc1ccccc1F	-357*
COC(=O)Nc1nc2c(C)cccc2s1	-92*
NC(=O)c1c(NC(=O)c2ccccc2)sc2c1CCc1ccccc1-2	-211*
COc1ccc(OC)c2sc(N3CCCCC3)nc12	-62*
CCOC(=O)c1ccc(-c2ccc(/C=N/NC(=O)CN(c3ccccc3Br)S(C)(=O)=O)o2)cc1	-140*
CC(C)c1cc(C(F)(F)F)n2nc(C(=O)Nc3ccc4c(c3)OCO4)cc2n1	-83*
CCOC(=O)c1[nH]c2ccccc2c1NC(=S)Nc1cc(C)ccc1C	-88*
CCOC(=O)C1CCN(C(=O)/C=C/c2cccs2)CC1	-70*
Cc1ccc(-c2noc(CN3CCC(C(N)=O)CC3)n2)cc1	-86*
Cc1noc(C)c1COc1cccc(C(=O)OCC(=O)N2CC(=O)Nc3ccccc32)c1	65
COc1cc(/C=C(/C#N)c2nc3ccccc3[nH]2)ccc1OC(=O)c1ccco1	-114*
COc1cccc(-c2nc(-c3ccncc3)no2)c1	-114*
O=C(Nc1ccc(N2CCOCC2)c(Cl)c1)c1cc(F)c(F)cc1Cl	-64*
COc1ccc(C2CC(c3ccc4ccccc4c3)=NN2C(=O)COC(=O)C2CCC(=O)N2)cc1 (stereo not drawn)	-152*
SMILES	aSyn UTR act
O=C(NC1CC1)c1cc2cc3ccccc3nc2s1	-152*
CN(C)c1ccc(/C=N/c2cc(-c3ccccc3)nn2-c2ccccc2)cc1	-133*
O=C(c1cc2cc(F)ccc2[nH]1)N1CCc2ccccc21	-177*
COc1ccc(-c2nnc(-c3ccc(C)cc3)o2)cc1	-103*
CC1CCN(c2oc(-c3cccc4ccccc34)nc2C#N)CC1	-142*
Cc1ccc(/C=N/NC(=O)c2ccoc2C)o1	-137*
Nc1nc(NC(=O)c2cccs2)nn1-c1ccccc1	-115*
Cc1ccc(-c2nn(-c3ccccc3)cc2NC(=O)CCl)cc1	-71*
N#C/C(C(=O)Oc1ccccc1)=C1\C=CC=CN1	-80*
COc1ccc(Nc2sc(C(=O)Nc3cccc(Cl)c3)c(N)c2C(=O)Nc2ccccc2OC)cc1	-67*
O=C(Cc1c(Cl)cccc1Cl)OCc1ccccn1	-124*
CCS(=O)(=O)N1Cc2ccccc2CC1C(=O)Nc1cccc(OC)c1 (stereo not drawn)	-87*
c1ccc2[nH]c(SCc3ccc(-c4nnco4)cc3)nc2c1	-142*
O=C(Nc1cccc(-c2ccc(N3CCOCC3)nn2)c1)c1ccccc1	-80*
O=C1CCCc2nc(N3CCN(C(=O)c4ccco4)CC3)ncc21	-93*
CCC(c1nnnn1CCc1ccccc1)N(Cc1ccco1)Cc1cc2c(C)ccc(C)c2[nH]c1=O (stereo not drawn)	44
CCOc1ccc(/C=C2\CCC(C3CCCC3)C2=O)cc1 (stereo not drawn)	-229*
COc1cccc(-c2nc(-c3ccccn3)no2)c1OC	-219*
N#C/C(=C\c1cn(Cc2ccccc2)c2ccccc12)C(=O)NCc1ccco1	68
O=c1[nH]cnc2scc(-c3ccc(-c4ccccc4)cc3)c12	-88*
COc1ccc(Nc2oc(COc3ccc(OC)cc3)nc2C#N)cc1	78
O=C(Cn1nc(-c2ccccc2)c2ccccc2c1=O)Nc1ccccn1	-66*
COc1ccnc(N2CCN(c3ccccc3)CC2)c1C#N	-80*
N#CC1=C(N)Oc2ccc3ccccc3c2C1c1cccnc1 (stereo not drawn)	54
O=C1NC(=O)/C(=C\c2ccc(OCc3cccc(C(=O)O)c3)c(Cl)c2)N1	70
SMILES	aSyn UTR act
CCOC(=O)N1CCC(NC(=O)c2ccc3c(c2)sc2nc(-c4ccc(OC)cc4)cn23)CC1	-98*
CCC(=O)Nc1cccc(NC(=O)c2cc3ccccc3o2)c1	-168*
CCOC(=O)c1sc(=NC(=O)c2cccc(C)c2)n(C)c1C	-151*
Cc1ccc(O)c(NC(=O)c2cc(-c3cccs3)on2)c1	-231*
CCOc1ccc(NC(c2ccccn2)c2oc(CO)cc(=O)c2O)cc1 (stereo not drawn)	-104*
Cc1cc2c(ccc3c2no[n+]3[O-])nn1	-100*
O=C(Nc1ccccc1F)c1ccc(-c2cccc([N+](=O)[O-])c2)o1	-141*
CCCCn1c(=O)[nH]c(=O)c2c1nc(Cn1ncc(Cl)c(Cl)c1=O)n2CCC	-106*
CCN(CC)C(=O)c1ccc2c(c1[N+](=O)[O-])C(=O)c1ccccc1C2=O	-93*
Cc1csc2ncc(C(=O)NCCc3ccccc3)c(=O)n12	-134*
O=C(O)c1ccc2c(c1)C(=O)N(c1ccc(C(=O)OCC(=O)c3ccccc3)cc1)C2=O	-62*
CCOC(=O)c1ccc(NCc2nc3ccccc3[nH]2)cc1	-149*
CC(=O)N1N=C(c2ccc(C)o2)CC1c1ccc(Br)cc1 (stereo not drawn)	-199*
CSc1nncc(/C(C)=N\Nc2ccccc2C)n1	-81*
COc1ccc2c(c1)C(=O)c1ccccc1CO2	-242*
C=CCn1c2ccccc2c(=O)c2cc(C#Cc3ccsc3)ccc21	-211*
CCOC(=O)Cc1csc(NC(=O)c2ccco2)n1	-162*
Cc1cccc(C(=O)N2CCc3cc(-c4csc(NC(=O)CN5CCCC5)n4)ccc32)c1	-74*
c1ccc(-n2ncc3c(NCc4ccco4)ncnc32)cc1	-252*
COc1ccc(-c2oc3ccccc3c(=O)c2OC(C)=O)cc1	-174*
CCOC(=O)Nc1sc2c(c1C#N)CCC(C)C2 (stereo not drawn)	-161*
CC(C)(C)C(=O)Nc1sc(-c2ccccc2)cc1C(=O)O	-87*
Cc1nn(-c2ccc(Br)cc2)c(=O)c2ccccc12	-113*
CCN(CC)S(=O)(=O)c1cccc(C(=O)NCCc2ccccc2)c1	-159*
c1ccc(COc2ccc(OCCCNC3CCCC3)cc2)cc1	-70*
SMILES	aSyn UTR act
CC(C)n1c(SCC(=O)N2c3ccccc3Sc3ccccc32)nc2c1c(=O)n(C)c(=O)n2C	58
COc1ccc(CCNC(=O)c2nonc2N)cc1	-85*
Cc1csc(NC(=O)c2cccn2C)n1	-128*
CC(C)OCCOc1ccc2oc(-c3ccco3)cc(=O)c2c1	-115*
Cc1ccccc1-c1nnc(Cc2ccccc2)o1	-137*
O=C(Nc1ccc(NC(=O)c2cccs2)cc1Cl)c1ccco1	-154*
Cc1ccc(C)c(NC(=S)c2nc3ccccc3s2)c1	-258*
N/C(=N\OC(=O)Cc1cccs1)c1ccc(Br)cc1	-106*
Cc1ccc(-c2nn3c(C)nnc3s2)cc1NC(=O)c1cccs1	-64*
CC(=O)N1CCN(c2ccc(NC(=O)c3ccc(C(C)(C)C)cc3)cc2)CC1	-96*
O=C(NC1CCCCC1)c1cc2nc3c(c(C(F)(F)F)n2n1)CCCC3	-136*
Cc1ccnc(NC(=O)Cc2ccc(-c3ccccc3)cc2)c1	-122*

Assay outcomes from PubChem BioAssay.
